Laboratory results reported in PubChem BioAssay (NCI).
About 83,000 compounds went through this panel and 20% of them were active in at least one assay; those are over-represented in the sample as a whole.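 The endpoint reported here, percent growth, reads 100 for growth as untreated, 0 for no net growth and -100 for all cells dead.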 The source made the active and inactive calls. The calls were made as follows: active = growth percent below 10; inactive = the rest.

Tests used:
Experiment in all cases: NCI-60 one-dose screen, 48 h (100 = growth as untreated, 0 = no growth, -100 = all killed)
Details in all cases: 10 µM unless noted
SR leukemia = test system: SR leukemia
RPMI-8226 leukemia = test system: RPMI-8226 leukemia
OVCAR-8 ovarian = test system: OVCAR-8 ovarian
OVCAR-5 ovarian = test system: OVCAR-5 ovarian
OVCAR-4 ovarian = test system: OVCAR-4 ovarian
SK-OV-3 ovarian = test system: SK-OV-3 ovarian
OVCAR-3 ovarian = test system: OVCAR-3 ovarian
HS 578T breast = test system: HS 578T breast
NCI/ADR-RES ovarian = test system: NCI/ADR-RES ovarian
T-47D breast = test system: T-47D breast
BT-549 breast = test system: BT-549 breast
MDA-MB-435 melanoma = test system: MDA-MB-435 melanoma
SW-620 colon = test system: SW-620 colon
MCF7 breast = test system: MCF7 breast
HCT-116 colon = test system: HCT-116 colon
HCC-2998 colon = test system: HCC-2998 colon
KM12 colon = test system: KM12 colon
IGROV1 ovarian = test system: IGROV1 ovarian

Measured: growth

O=C(c1ccc(N2CCOCC2)cc1[N+](=O)[O-])N1CCOCC1
inactive: SR leukemia 423% | RPMI-8226 leukemia 128% | OVCAR-8 ovarian 73.5% | OVCAR-5 ovarian 102% | OVCAR-4 ovarian 52% | SK-OV-3 ovarian 110% | OVCAR-3 ovarian 110% | HS 578T breast 33% | NCI/ADR-RES ovarian 108% | T-47D breast 102% | BT-549 breast 104% | SW-620 colon 93.1% | MCF7 breast 127% | HCT-116 colon 107% | HCC-2998 colon 108% | KM12 colon 121%
active: MDA-MB-435 melanoma -32.2%

CCCCN1c2nc3ccccc3cc2Sc2cc3ccccc3nc21
inactive: SR leukemia 76.5% | RPMI-8226 leukemia 78.4% | OVCAR-8 ovarian 106% | OVCAR-5 ovarian 93.6% | OVCAR-4 ovarian 93.7% | SK-OV-3 ovarian 112% | OVCAR-3 ovarian 294% | HS 578T breast 99.8% | NCI/ADR-RES ovarian 106% | T-47D breast 13.7% | BT-549 breast 97.1% | MDA-MB-435 melanoma 151% | SW-620 colon 94.4% | HCT-116 colon 95.1% | HCC-2998 colon 86.5% | KM12 colon 68.3%
active: MCF7 breast 7.26%

CCN1CC2=C(Nc3nc(SC)[nH]c(=O)c3C2c2cc(OC)c(OC)c(OC)c2)/C(=C/c2cc(OC)c(OC)c(OC)c2)C1 (configuration not stated)
inactive: SR leukemia 82.5% | RPMI-8226 leukemia 96.7% | OVCAR-8 ovarian 94% | OVCAR-5 ovarian 106% | OVCAR-4 ovarian 95.9% | SK-OV-3 ovarian 110% | OVCAR-3 ovarian 116% | HS 578T breast 111% | NCI/ADR-RES ovarian 105% | T-47D breast 97.5% | BT-549 breast 102% | MDA-MB-435 melanoma 93.5% | SW-620 colon 102% | MCF7 breast 86.2% | HCT-116 colon 92.6% | HCC-2998 colon 102% | KM12 colon 97.5%

Cc1sc2nc(NCc3ccccc3)[nH]c(=O)c2c1C
inactive: SR leukemia 14.4% | RPMI-8226 leukemia 49.6% | OVCAR-8 ovarian 59.7% | OVCAR-5 ovarian 70.5% | OVCAR-4 ovarian 91.7% | SK-OV-3 ovarian 50.8% | IGROV1 ovarian 67.9% | OVCAR-3 ovarian 40.7% | NCI/ADR-RES ovarian 31.2% | T-47D breast 31.6% | BT-549 breast 53.9% | SW-620 colon 26% | MCF7 breast 31% | HCT-116 colon 24.5% | HCC-2998 colon 87.7% | KM12 colon 36.2%
active: MDA-MB-435 melanoma -31%

CC(=O)OC1Oc2cc(C)c(C)cc2-c2oc(=O)c(-c3ccccc3)cc21 (configuration not stated)
active: SR leukemia -42.2% | RPMI-8226 leukemia -18.1% | OVCAR-3 ovarian -39.9% | HS 578T breast -19.5% | MDA-MB-435 melanoma -19.6% | KM12 colon 7.26%
inactive: OVCAR-8 ovarian 24.4% | OVCAR-5 ovarian 67.9% | OVCAR-4 ovarian 42% | SK-OV-3 ovarian 11.6% | NCI/ADR-RES ovarian 25.3% | T-47D breast 43.8% | BT-549 breast 24.9% | SW-620 colon 16.3% | MCF7 breast 10.9% | HCT-116 colon 14% | HCC-2998 colon 41.4%

COc1cc2c(cc1OC)C(=O)/C(=C/c1cccc(OCC(=O)c3ccccc3)c1)C2
inactive: SR leukemia 42.2% | RPMI-8226 leukemia 43.3% | OVCAR-8 ovarian 76.8% | OVCAR-5 ovarian 105% | OVCAR-4 ovarian 86% | SK-OV-3 ovarian 117% | OVCAR-3 ovarian 118% | HS 578T breast 77.2% | NCI/ADR-RES ovarian 50.2% | T-47D breast 55.2% | BT-549 breast 49.4% | MDA-MB-435 melanoma 110% | SW-620 colon 74.6% | MCF7 breast 60.7% | HCT-116 colon 64.6% | HCC-2998 colon 111% | KM12 colon 170%

O=C(Nc1ccccc1)c1cc(-n2cnc([N+](=O)[O-])c2)cc(-n2cnc([N+](=O)[O-])c2)n1
inactive: SR leukemia 84.2% | RPMI-8226 leukemia 86.1% | OVCAR-8 ovarian 92.7% | OVCAR-5 ovarian 109% | OVCAR-4 ovarian 100% | SK-OV-3 ovarian 104% | OVCAR-3 ovarian 105% | HS 578T breast 96.7% | NCI/ADR-RES ovarian 111% | T-47D breast 107% | BT-549 breast 113% | MDA-MB-435 melanoma 122% | SW-620 colon 99.7% | MCF7 breast 116% | HCT-116 colon 103% | HCC-2998 colon 65.2% | KM12 colon 94.1%

COc1ccc(C(=O)COc2ccc(/C=C3\Oc4ccc5ccccc5c4C3=O)cc2)cc1
inactive: SR leukemia 40.2% | RPMI-8226 leukemia 66.8% | OVCAR-8 ovarian 90.6% | OVCAR-5 ovarian 106% | OVCAR-4 ovarian 88.9% | SK-OV-3 ovarian 97.8% | OVCAR-3 ovarian 115% | HS 578T breast 96.3% | NCI/ADR-RES ovarian 97.4% | T-47D breast 55.8% | BT-549 breast 45.1% | MDA-MB-435 melanoma 101% | SW-620 colon 94.6% | MCF7 breast 36.3% | HCT-116 colon 85.9% | HCC-2998 colon 97.9% | KM12 colon 90.9%

O=C(NCCCl)NCCN1c2nc3ccccc3cc2Sc2cc3ccccc3nc21
inactive: SR leukemia 35.9% | RPMI-8226 leukemia 42% | OVCAR-8 ovarian 56.2% | OVCAR-5 ovarian 82.2% | OVCAR-4 ovarian 49.5% | SK-OV-3 ovarian 77.1% | OVCAR-3 ovarian 142% | HS 578T breast 58% | NCI/ADR-RES ovarian 57.4% | T-47D breast 69% | BT-549 breast 40.3% | MDA-MB-435 melanoma 58.5% | SW-620 colon 41.3% | MCF7 breast 18.3% | HCT-116 colon 31.3% | HCC-2998 colon 35.1% | KM12 colon 71.9%

CC(=O)N1N=C(c2ccc(Nc3nc(NCCO)nc(NCCO)n3)cc2)CC1c1ccc(Cl)cc1 (configuration not stated)
inactive: SR leukemia 142% | RPMI-8226 leukemia 112% | OVCAR-8 ovarian 104% | OVCAR-5 ovarian 103% | OVCAR-4 ovarian 104% | SK-OV-3 ovarian 101% | IGROV1 ovarian 99.4% | OVCAR-3 ovarian 96.4% | NCI/ADR-RES ovarian 99.8% | T-47D breast 66.2% | BT-549 breast 87.9% | MDA-MB-435 melanoma 101% | SW-620 colon 107% | MCF7 breast 90.5% | HCC-2998 colon 102% | KM12 colon 100%

O=C(COc1cccc(/C=C2\Oc3ccc4ccccc4c3C2=O)c1)c1ccc([N+](=O)[O-])cc1
inactive: RPMI-8226 leukemia 79.9% | OVCAR-8 ovarian 97.6% | OVCAR-5 ovarian 100% | OVCAR-4 ovarian 81.8% | SK-OV-3 ovarian 88.9% | OVCAR-3 ovarian 103% | HS 578T breast 93.1% | NCI/ADR-RES ovarian 102% | T-47D breast 64% | MDA-MB-435 melanoma 90.8% | SW-620 colon 80% | MCF7 breast 49.3% | HCT-116 colon 58.5% | HCC-2998 colon 108% | KM12 colon 88.3%
active: SR leukemia 3.73% | BT-549 breast -81.9%

FC(F)(F)c1ccc(-c2cnc(-c3nn[nH]n3)nc2NC2CCCCCC2)cc1
inactive: SR leukemia 15.1% [50 µM] | RPMI-8226 leukemia 34.5% [50 µM] | OVCAR-8 ovarian 42.4% [50 µM] | OVCAR-5 ovarian 101% [50 µM] | OVCAR-4 ovarian 60.8% [50 µM] | SK-OV-3 ovarian 86.1% [50 µM] | IGROV1 ovarian 52.7% [50 µM] | OVCAR-3 ovarian 31% [50 µM] | NCI/ADR-RES ovarian 30.8% [50 µM] | T-47D breast 46.9% [50 µM] | BT-549 breast 50.8% [50 µM] | MDA-MB-435 melanoma 43.1% [50 µM] | SW-620 colon 41.2% [50 µM] | MCF7 breast 50.4% [50 µM] | HCC-2998 colon 60.6% [50 µM] | KM12 colon 41.5% [50 µM]

COC(=O)N/N=C/c1coc2ccc(Cl)cc2c1=O
inactive: SR leukemia 53.8% | RPMI-8226 leukemia 60.3% | OVCAR-8 ovarian 110% | OVCAR-5 ovarian 95.3% | OVCAR-4 ovarian 97% | SK-OV-3 ovarian 92.3% | OVCAR-3 ovarian 63.4% | HS 578T breast 92.8% | NCI/ADR-RES ovarian 99% | T-47D breast 83% | BT-549 breast 82.5% | MDA-MB-435 melanoma 103% | SW-620 colon 101% | MCF7 breast 88.9% | HCT-116 colon 95.5% | HCC-2998 colon 101% | KM12 colon 94%

CC[n+]1c(/C=C/c2ccc(N3CCCC3)cc2)cccc1/C=C/c1ccc(N2CCCC2)cc1
active: RPMI-8226 leukemia -41.1% | OVCAR-8 ovarian -87.3% | OVCAR-5 ovarian -80.1% | OVCAR-4 ovarian -73.8% | SK-OV-3 ovarian -95.6% | OVCAR-3 ovarian -90.1% | HS 578T breast -70.2% | NCI/ADR-RES ovarian -68.6% | T-47D breast -61% | BT-549 breast -89.7% | MDA-MB-435 melanoma -70.7% | SW-620 colon -88.1% | MCF7 breast -85.5% | HCT-116 colon -54.7% | HCC-2998 colon -82.5% | KM12 colon -81.5%
inactive: SR leukemia 57.2%

COc1cnc2c(c1)C(=O)c1c-2n(CCCN2CCC(O)CC2)c(=O)c2cc(F)ccc12
inactive: HS 578T breast 27.7% | HCC-2998 colon 13.5%
active: SR leukemia 0.0108% | RPMI-8226 leukemia -26.2% | OVCAR-8 ovarian -6.45% | OVCAR-5 ovarian -8.07% | OVCAR-4 ovarian -0.215% | SK-OV-3 ovarian -31.6% | OVCAR-3 ovarian -8.34% | NCI/ADR-RES ovarian 0.114% | T-47D breast -4.28% | BT-549 breast 0.525% | MDA-MB-435 melanoma 8.13% | SW-620 colon 6.58% | MCF7 breast 0.145% | HCT-116 colon -71.7% | KM12 colon -6.17%

O=C(NN1C(=O)c2cc(C(=O)O)c(C(=O)O)cc2C1=O)c1ccncc1
inactive: SR leukemia 119% | RPMI-8226 leukemia 103% | OVCAR-8 ovarian 112% | OVCAR-5 ovarian 107% | OVCAR-4 ovarian 116% | SK-OV-3 ovarian 110% | OVCAR-3 ovarian 131% | HS 578T breast 104% | NCI/ADR-RES ovarian 116% | T-47D breast 102% | BT-549 breast 103% | MDA-MB-435 melanoma 114% | SW-620 colon 101% | MCF7 breast 98.3% | HCT-116 colon 106% | HCC-2998 colon 103% | KM12 colon 111%

Nc1nc(Nc2ccccc2SSc2ccccc2Nc2nc(N)nc(C(Cl)(Cl)Cl)n2)nc(C(Cl)(Cl)Cl)n1
inactive: SR leukemia 14.8% | RPMI-8226 leukemia 36.1% | OVCAR-8 ovarian 47.9% | OVCAR-5 ovarian 82% | OVCAR-4 ovarian 65.3% | SK-OV-3 ovarian 121% | OVCAR-3 ovarian 64.6% | HS 578T breast 73.4% | NCI/ADR-RES ovarian 48.9% | T-47D breast 15.7% | BT-549 breast 54.2% | MDA-MB-435 melanoma 82.9% | SW-620 colon 68.1% | MCF7 breast 75.7% | HCT-116 colon 45.8% | HCC-2998 colon 111% | KM12 colon 43.4%
